S1P4 antagonist: S1P4 receptor antagonists, primary screen, cell-based; AID 1510, 2009; Sphingosine 1-phosphate receptor 4 (Homo sapiens), O95977; inhibition, % at 4.98 µM; actives 0.26% (n = 220,000); S1P4-expressing cells, antagonist mode, reporter read-out; in the data active means inhibition above about 29%;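 further: 0% = wells stimulated with agonist and 100% = vehicle wells without agonist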
Target sequence (O95977 whole entry, looked up): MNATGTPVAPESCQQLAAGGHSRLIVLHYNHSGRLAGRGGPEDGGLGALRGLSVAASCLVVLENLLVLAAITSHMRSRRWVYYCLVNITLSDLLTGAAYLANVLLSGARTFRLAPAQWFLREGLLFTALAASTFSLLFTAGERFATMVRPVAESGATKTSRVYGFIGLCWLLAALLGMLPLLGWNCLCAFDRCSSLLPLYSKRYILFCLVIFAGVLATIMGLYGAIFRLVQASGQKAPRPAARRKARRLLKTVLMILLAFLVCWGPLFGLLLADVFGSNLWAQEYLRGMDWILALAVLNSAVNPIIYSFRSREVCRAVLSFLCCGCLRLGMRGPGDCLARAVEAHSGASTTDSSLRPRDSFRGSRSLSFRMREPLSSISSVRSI
HSF1 inhib: HSF1 inhibitors in luciferase reporter cells, primary screen, cell-based, NIH3T3, luminescence; AID 2098, 2009; actives 0.77% (n = 300,000); activity change, negative = inhibition, % at 7.5 µM (by protocol); NIH3T3-HGL HSE-luciferase, MG132-induced, luminescence 8 h; active compounds read low;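 active means more than half of replicate wells show activity change below -50%, luminescence cut by over half; inconclusive means some wells, but at most half, below -50%; inactive means no replicate well below -50%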;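 further: luciferase reports HSF-1 transcriptional activity via heat shock element; 0% = median of DMSO wells and -100% = zero luminescence signal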
S1P4 agonist: S1P4 receptor agonists, primary screen, cell-based. activation, % at 4.98 µM. Sphingosine 1-phosphate receptor 4 (Homo sapiens), O95977. S1P4-expressing cell line, agonist reporter assay. actives 0.35% (n = 220,000); in the data active means activation above about 11%;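 further: 0% = DMSO vehicle and 100% = reference agonist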
HSF1 activator: HSF-1 activators, primary screen, NIH3T3-HGL cells, MG132 stress, luminescence, single point; activation, % at 9 µM; NIH3T3-HGL HSF-1 luciferase reporter, 8 h; 100% = twice DMSO control signal; AID 504408, 2011; actives 1.7% (n = 300,000);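 active means mean replicate activation of at least 50% with a set share of replicates each reaching 50%; inconclusive means only one of those two conditions met; inactive means mean below 50% and too few replicates reaching it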;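 further: 0% = median of the neutral control wells and 100% = twice that signal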
Hsp70 activator: Hsp70 transcriptional activators, primary screen, cell-based, HeLa, Hsp70 promoter luciferase, luminescence, 10 µM. HeLa Hsp70 promoter luciferase reporter; scaled: vehicle 0, proteasome-inhibitor control 100%. activation, % at 10 µM. actives 0.04% (n = 200,000). AID 1203, 2008;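 active means activation above the mean across all tested compounds plus 3 SD, cutoff set per campaign, cut at about 5.5% in these data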;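 further: 100% = MG132 at 30 µM as the positive control and 0% = DMSO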
S1P3 antagonist: S1P3 receptor antagonists, primary screen, cell-based. actives 0.27% (n = 170,000). CHO S1P3 NFAT-BLA reporter, FRET fluorescence, antagonist mode. inhibition, % at 4.98 µM;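 active means inhibition above the plate cutoff, the mean inhibition of test wells on that plate plus 3 SD, cut at about 28% in these data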;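 further: cells challenged with S1P at its EC80 of 0.8 µM; blue over green emission ratio from cleaved BLA substrate after 4 h stimulation; 0% = S1P-stimulated wells and 100% = unstimulated DMSO-only wells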
Target sequence (Q99500 whole entry, looked up): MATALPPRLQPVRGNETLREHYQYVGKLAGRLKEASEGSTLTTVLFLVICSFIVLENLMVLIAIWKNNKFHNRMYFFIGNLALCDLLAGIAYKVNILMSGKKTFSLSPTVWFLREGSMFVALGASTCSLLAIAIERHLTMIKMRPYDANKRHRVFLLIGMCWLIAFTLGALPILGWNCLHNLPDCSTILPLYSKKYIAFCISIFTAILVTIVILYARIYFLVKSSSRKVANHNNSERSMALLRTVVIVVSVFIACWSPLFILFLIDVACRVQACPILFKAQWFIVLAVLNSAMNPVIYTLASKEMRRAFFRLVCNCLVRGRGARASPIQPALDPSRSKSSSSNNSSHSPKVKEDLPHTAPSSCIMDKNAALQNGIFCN
Active calls of the source: *; u = inconclusive; x = no result shown. Rows were chosen to be rich in hits. Some 2.9% of all compounds tested hit in one or more screens of this group.

SMILES | S1P4 antagonist | HSF1 inhib | S1P4 agonist | HSF1 activator | Hsp70 activator | S1P3 antagonist
Cc1cccc2c1-c1sc(C(=O)Nc3nccs3)cc1CO2 | -16.6 | 30.0 | -0.8 | 55.9* | -0.1 | x
CCOc1ccc(CN(C)CC(O)COC(c2ccc(OC)cc2)c2ccc(OC)cc2)cc1 (stereo unspecified) | x | 26.2 | x | 56.7* | x | x
O=C(c1ccc(-c2ccccc2)cc1)c1ccc([N+](=O)[O-])cc1 | -10.4 | 6.1 | -1.8 | 2.1 | x | 5.4
CN(C)c1ccc(CC(=O)c2nc3ccccc3s2)cc1 | -19.9 | 28.0 | -0.4 | 55.7* | 0.1 | -11.2
Cc1ccccc1C(=O)Nc1nnc(CC(=O)N/N=C/c2ccco2)s1 | 2.1 | -79.5* | 1.8 | -84.7 | x | 22.9
COC(=O)c1ccc(COc2ccc(CNCc3ccc(Cl)cc3)cc2)cc1 | x | 18.5 | x | 0.2 | x | x
CCOC(=O)C1=C(C)Nc2ncnn2C1c1ccc2c(c1)OCO2 (stereo unspecified) | 3.0 | 32.4 | 0.3 | 51.0* | 0.0 | -1.3
CN(C)C(=O)N1CCC(C(=O)NCc2ccc(F)cc2Cl)CC1 | 4.8 | -68.8* | -0.4 | -73.1 | -0.3 | -3.2
O=C(O)CC1NC(=O)N(C2CCCCC2)C1=O (stereo unspecified) | -11.1 | -3.5 | -1.6 | -12.0 | 0.2 | -6.8
CC1(C(=O)OCC(=O)Nc2ccc3ccccc3c2)CC1(Cl)Cl (stereo unspecified) | -12.1 | 29.1 | -0.1 | 66.0* | 0.1 | 0.5
Cc1cccc(C(C)C)c1NC(=O)COC(=O)c1cccc(S(=O)(=O)N2CCc3ccccc3C2)c1 | -18.0 | 17.3 | 0.4 | 55.9* | -0.1 | -9.1
Cc1ccc(NS(=O)(=O)c2ccc(C(=O)N3CCN(S(=O)(=O)c4ccccc4)CC3)cc2)cc1 | x | 3.4 | x | 8.2 | x | x
CCOC(=O)C1CCN(C(=O)COc2cc(C)c(Br)cc2C)CC1 | -15.1 | -62.7* | 1.3 | -70.9 | -0.2 | -3.0
O=C(C1=NN(c2ccccc2)C2C(=O)N(c3ccc(Cl)cc3)C(=O)C12)c1ccccc1 (stereo unspecified) | -0.3 | x | 2.1 | x | -0.1 | 5.9
CCOC(=O)c1c(-c2ccccc2)n(C)c2ccc(O)cc12 | 3.7 | -57.4* | 0.1 | -54.6 | -0.3 | x
CC1(C)CC(=O)CC(=Nc2ccc(C(=O)O)cc2)C1 | -8.3 | -0.7 | -0.1 | 20.1 | 0.9 | 103.2*
COc1ccc2oc(-c3ccc(C)c(NC(=O)c4ccc(N5CCOCC5)c([N+](=O)[O-])c4)c3)nc2c1 | -12.1 | 45.2 | -3.5 | 80.7* | 0.2 | x
CCOc1ccc(S(=O)(=O)N2CCN=C2c2ccccc2)c(C)c1C | x | 1.2 | x | -4.4 | x | x
Cc1c(Cc2ccccc2)sc(/N=C/c2c(O)ccc3ccccc23)c1C(N)=O | -12.6 | -57.6* | 1.9 | -54.7 | -0.4 | -6.3
Cc1cccc(NCc2ccc(O)c3ncccc23)c1C | -2.9 | -63.1* | -0.7 | -62.4 | -0.3 | -0.9
CCOC(=O)CNC(=O)CSc1ncnc2c1nnn2-c1ccc(F)cc1 | -20.9 | 71.0 | -3.6 | 95.5* | -0.2 | x
NC(=O)N=Nc1c(O)n(Cc2ccccc2)c2ccc(Br)cc12 | x | -0.4 | x | -0.6 | x | x
Nc1ccc(N=Nc2ccccc2)c2ccccc12 | 19.6 | 8.2 | -1.0 | 11.5 | x | 3.1
Cc1cc(C)nc(SSc2nc(C)cc(C)n2)n1 | x | -4.5 | x | 4.3 | x | x
Cc1cc(C)c2[nH]c(=O)c(CN(CC3CCCO3)C(=S)NCc3ccco3)cc2c1 (stereo unspecified) | -10.8 | 36.2 | 0.0 | 62.3* | -0.3 | 5.8
SMILES | S1P4 antagonist | HSF1 inhib | S1P4 agonist | HSF1 activator | Hsp70 activator | S1P3 antagonist
COc1ccccc1NC(=O)Nc1nc(CC(=O)N2CCN(c3ccccc3)CC2)cs1 | x | 33.9 | x | 61.6* | x | x
CN1CCN(NC(=O)c2cccc(Br)c2)CC1 | -16.3 | -1.6 | -0.7 | -4.1 | -0.2 | -13.1
COc1cc(SC)ccc1C(=O)Nc1ccc2c(c1)CCC2 | x | 61.0 | x | 92.5* | x | x
COc1ccc(C(=O)NCc2nnc(SCC(=O)N3CCc4ccccc43)n2CCc2ccccc2)cc1 | -19.5 | 31.1 | 0.2 | 79.7* | -0.2 | -8.9
O=C(OCC(F)(F)C(F)F)c1ccccc1C(=O)Oc1ccc(F)cc1F | -13.5 | 0.9 | 1.2 | 1.3 | -0.1 | -12.4
CCOC(=O)C1(CCOc2ccccc2)CCN(Cc2ccc(NC(C)=O)cc2)CC1 | 7.6 | -18.1 | -0.5 | -29.9 | -0.1 | -7.8
O=Cc1ccc(C(=O)OCC(=O)Nc2ccc(F)cc2F)cc1 | x | 0.5 | x | -1.1 | x | x
Cc1cccn2c(=O)c3cc(S(=O)(=O)c4ccc(F)cc4)c(=N)n(Cc4ccco4)c3nc12 | -19.8 | 50.0 | 1.6 | 97.7* | x | 10.3
Cc1ccc(C(=O)Cn2c(NCCO)nc3ccccc32)cc1 | -6.6 | -5.3 | -0.5 | -5.8 | -0.3 | -9.4
COc1ccc(Cc2nnc(NS(=O)(=O)c3ccc([N+](=O)[O-])cc3)s2)cc1 | x | -1.9 | x | -5.2 | x | x
CCCOc1ccc(-c2c(=O)n(OCC(=O)OCC)c3ccccc3[n+]2[O-])cc1 | x | 34.0 | x | 55.9* | x | x
Cc1ccc(Cn2c(=O)oc3ccccc32)cc1 | -13.9 | -4.3 | 0.2 | -13.2 | -0.2 | 0.8
CCOC(=O)C1(Cc2cccc(F)c2)CCN(Cc2cnn(CC)c2C)CC1 | 4.3 | -9.0 | 0.7 | -0.7 | 0.0 | 3.7
CC(C)(C)C(=O)/C=c1\s/c(=C\c2ccc(-c3ccc([N+](=O)[O-])cc3)o2)c(=O)n1CC(=O)NC(N)=O | -9.8 | -8.9 | -1.1 | 1.4 | 0.3 | 6.3
CC1(CC(=O)N/N=C/c2cc(Br)c(O)cc2O)OCCO1 | 2.1 | -5.4 | -0.1 | 7.4 | -0.1 | x
Cc1cccc(C)c1NC(=O)NN=C1CCCCC1 | 0.6 | -4.4 | 1.1 | 6.9 | x | 1.3
COc1cccc(/C=N/NC(=O)c2cccs2)c1 | -5.3 | 15.2 | -0.6 | 62.9* | x | 1.4
CC(C)(C)c1cccc(C2(O)C(=O)c3ccccc3C2=O)c1O | -4.7 | 3.8 | 1.2 | -5.7 | x | -14.8
COc1ccc(C(=O)Nc2ccccc2[N+](=O)[O-])cc1S(=O)(=O)N1CCOCC1 | x | 76.0 | x | 131.1* | x | x
Cn1c(-c2ccc([N+](=O)[O-])cc2)nc2ccccc21 | -1.3 | 16.4 | -2.2 | 18.2 | 0.4 | -14.1
COC(=O)C1=C(C(=O)OC)[C@@H]2N(C)c3ccc(OC)cc3[C@@]23C[C@@H](C(=O)OC)N(C(=O)c2cc(C)oc2C)C3=N1 | x | 11.8 | x | 14.8 | x | x
CC(C)(C)OC(=O)N/N=C\C=C\c1ccc2c(c1)OCO2 | -22.2 | 34.6 | 0.1 | 55.7* | -0.4 | -5.7
COc1ccc(C(=O)/C=C2/C(=O)Nc3ccccc32)cc1OC | x | 181.4 | x | 242.8* | x | x
CC(C)c1ccc(N(C(=O)CNC(=O)c2ccco2)C(C(=O)NC2CCCC2)c2ccncc2)cc1 (stereo unspecified) | x | 83.7 | x | 168.4* | x | x
Cc1ccc(NC(=O)c2cc(-c3ccc(C)o3)nc3ccccc23)cc1 | 2.1 | -6.7 | -0.7 | 0.2 | -0.5 | x

Compound activity deposited in PubChem by several laboratories.
